Common to all, as to format: functional
Experiment [1] concerns Plasmodium falciparum. As to the kind of experiment: GSK_TCMDC: Inhibition of Plasmodium falciparum 3D7 in whole red blood cells, using parasite LDH activity as an index of growth. Test compounds present at 2uM.
The test system of experiment [2] is Plasmodium falciparum. As to the kind of experiment: GSK_TCMDC: Inhibition of Plasmodium falciparum Dd2 in whole red blood cells, using parasite LDH activity as an index of growth. Test compounds present at 2uM.
Experiment [3] concerns HepG2. The experiment in a line: GSK_TCMDC: Percent inhibition of human HepG2 cell line. Test compounds present at 10uM.

The term Inhibition denotes the change of the read-out against control, counted positive when it falls. Turning to `Cc1cccc2nc(-c3ccc(-c4cccc(CNCCN5CCNCC5)c4)cc3)[nH]c12.O=C(O)C(F)(F)F`, the figures for the Inhibition in experiment [1], in experiment [2] and in experiment [3] were 85%, 2% and 9%, respectively.
The matching figures for `CC(=O)NCCNCc1cccc(C(=O)NCc2cccc(C(F)(F)F)c2)c1`: 95%, 0% and 1%.
As to `CO/C(=C\C=C\c1cc2cc(Cl)c(Cl)cc2[nH]1)C(=O)NC1CCN(CCNc2ccccc2)CC1`, the Inhibition in experiment [1] stood at 100%; in experiment [2] it was 98%; in experiment [3], 60%.
On to `CC(C)C[C@H](NC(=O)[C@H](Cc1ccccc1)NC(=O)CCN1C(=O)COc2ccc(C(=O)O)cc21)C(=O)NC(CC1CCCCC1)C(O)CC(=O)NCCCn1ccnc1.Cl.O` (stereo not given in full), for which the Inhibition in experiment [1] is 99%; in experiment [2] it was 0%; in experiment [3], 0%.
Consider `C=CCn1c(Sc2ccc(C#N)c([N+](=O)[O-])c2)nnc1-c1cc(OC)cc(OC)c1`, for which the Inhibition in experiment [1] was 96%; in experiment [2], 84%; in experiment [3] it was 12%.
The matching figures for `O=C(/C=C/c1cccc2ccccc12)NCCCCCN1CCC(c2c[nH]c3ccccc23)CC1`: 92%, 6% and 55%.
Take `CCN1CCN(c2cc(C)c3cc(NC(=O)c4ccc(N(CC)CC)cc4)ccc3n2)CC1`: the Inhibition is 95% in experiment [1], 41% in experiment [2] and 38% in experiment [3].
With `COc1cc(Nc2ccnc3cc(-c4ccncc4)ccc23)cc(OC)c1OC.Cl`, the Inhibition in experiment [1] is listed as 89%; in experiment [2] it was 39%; in experiment [3] it was 9%.
Turning to `Cc1ccccc1OCC(O)CNC1CCC(NCC(O)COc2ccccc2C)CC1` (stereo not given), the Inhibition is 98% in experiment [1], 24% in experiment [2] and 96% in experiment [3].
On to `CCOc1ccc(-c2nonc2NC(=O)c2ccccc2OC)cc1OCC`, for which the Inhibition in experiment [1] amounted to 100%; in experiment [2], 99%; in experiment [3] it was 24%.

(Values after ChEMBL document CHEMBL1157539, “Thousands of chemical starting points for antimalarial lead identification” (Nature, 2010).)
